# According to paper PMC7862700, “An all-to-all approach to the identification of sequence-specific readers for epigenetic DNA modifications on cytosine”:
# Tests used:
# Assay in all cases: DAPPL (digital affinity profiling via proximity ligation, sequencing); 10 mM Tris-HCl pH 7.5, 50 mM NaCl, 1 mM DTT, 4% glycerol, room temperature, 30 min; GST-TFs on glutathione beads, 16-mer random dsDNA library, 0.1% formaldehyde crosslink after washing; high values mean tight binding
# Conditions in all cases: protein: recombinant; tags: N-terminal GST; dsDNA, one strand shown
# ETV1 = ETV1 (Homo sapiens, UniProt P50549 1-477)
# Method in brief: (§1)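 Human transcription factors were made in yeast as GST fusions, captured on glutathione beads and barcoded with DNA. With a tag-only sample included, the pool was incubated with 200 nmole of a random double-stranded 16-mer DNA library in Tris/NaCl/DTT/glycerol buffer at room temperature for 30 min, then crosslinked with 0.1% formaldehyde after washing, ligated by proximity, amplified and sequenced. For binding signal, each hexamer's read frequency for a factor is divided by its frequency for the tag-only sample.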
# ERF = target: T1, ERF (Homo sapiens, UniProt P50548 1-548)
# T1 sequence: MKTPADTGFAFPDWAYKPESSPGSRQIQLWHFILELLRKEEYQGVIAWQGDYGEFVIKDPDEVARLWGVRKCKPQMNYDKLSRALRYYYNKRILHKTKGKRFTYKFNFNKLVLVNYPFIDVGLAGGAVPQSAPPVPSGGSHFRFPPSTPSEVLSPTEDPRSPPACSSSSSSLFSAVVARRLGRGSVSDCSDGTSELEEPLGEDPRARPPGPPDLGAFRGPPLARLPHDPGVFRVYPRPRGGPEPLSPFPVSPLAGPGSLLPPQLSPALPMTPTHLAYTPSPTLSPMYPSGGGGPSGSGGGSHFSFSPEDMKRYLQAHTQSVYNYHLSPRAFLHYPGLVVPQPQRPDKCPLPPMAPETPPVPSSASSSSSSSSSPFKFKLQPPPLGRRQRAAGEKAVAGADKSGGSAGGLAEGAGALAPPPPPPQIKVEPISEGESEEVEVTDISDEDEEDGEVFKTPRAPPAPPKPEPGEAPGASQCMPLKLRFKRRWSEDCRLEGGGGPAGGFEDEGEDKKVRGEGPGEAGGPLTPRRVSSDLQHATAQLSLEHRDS
# Method in brief: as §1
# ETV3L = target: T2, ETV3L (Homo sapiens, UniProt Q6ZN32 1-361)
# T2 sequence: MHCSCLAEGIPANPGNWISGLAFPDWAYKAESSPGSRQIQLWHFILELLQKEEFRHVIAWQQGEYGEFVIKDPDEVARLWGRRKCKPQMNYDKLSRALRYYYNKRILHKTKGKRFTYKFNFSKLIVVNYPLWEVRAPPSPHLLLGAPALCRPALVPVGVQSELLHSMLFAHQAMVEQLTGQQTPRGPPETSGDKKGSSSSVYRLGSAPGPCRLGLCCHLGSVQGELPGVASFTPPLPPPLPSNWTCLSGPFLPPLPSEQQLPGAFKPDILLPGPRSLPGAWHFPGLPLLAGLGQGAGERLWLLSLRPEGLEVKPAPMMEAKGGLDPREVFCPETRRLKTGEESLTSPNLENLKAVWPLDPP
# Method in brief: as §1
# ETS2 = target: T3, ETS2 (Homo sapiens, UniProt P15036 1-469)
# T3 sequence: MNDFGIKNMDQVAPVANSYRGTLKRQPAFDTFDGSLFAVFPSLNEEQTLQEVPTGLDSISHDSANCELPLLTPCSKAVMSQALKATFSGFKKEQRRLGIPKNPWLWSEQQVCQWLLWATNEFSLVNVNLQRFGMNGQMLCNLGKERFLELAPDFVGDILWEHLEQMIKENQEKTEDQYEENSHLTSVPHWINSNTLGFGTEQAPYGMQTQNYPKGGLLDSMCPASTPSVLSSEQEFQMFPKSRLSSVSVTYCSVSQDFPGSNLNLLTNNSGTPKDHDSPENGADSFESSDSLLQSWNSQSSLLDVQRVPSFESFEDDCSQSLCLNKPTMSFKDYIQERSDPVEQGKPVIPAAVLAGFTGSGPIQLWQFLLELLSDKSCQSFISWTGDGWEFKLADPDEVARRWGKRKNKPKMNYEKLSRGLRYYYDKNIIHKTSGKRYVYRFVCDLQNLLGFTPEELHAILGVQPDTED
# Method in brief: as §1
# SPDEF = target: T4, SPDEF (Homo sapiens, UniProt O95238 1-335)
# T4 sequence: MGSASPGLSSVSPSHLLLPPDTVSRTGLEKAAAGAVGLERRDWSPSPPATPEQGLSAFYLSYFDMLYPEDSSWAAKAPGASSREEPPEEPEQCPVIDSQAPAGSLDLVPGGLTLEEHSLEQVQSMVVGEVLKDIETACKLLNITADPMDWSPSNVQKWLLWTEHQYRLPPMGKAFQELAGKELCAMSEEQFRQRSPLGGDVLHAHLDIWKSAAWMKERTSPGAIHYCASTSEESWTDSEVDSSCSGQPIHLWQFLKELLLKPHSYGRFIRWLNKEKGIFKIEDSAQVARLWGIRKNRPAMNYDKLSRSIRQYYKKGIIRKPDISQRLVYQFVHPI
# Method in brief: as §1
# ETV7 = target: T5, ETV7 (Homo sapiens, UniProt Q9Y603 1-341)
# T5 sequence: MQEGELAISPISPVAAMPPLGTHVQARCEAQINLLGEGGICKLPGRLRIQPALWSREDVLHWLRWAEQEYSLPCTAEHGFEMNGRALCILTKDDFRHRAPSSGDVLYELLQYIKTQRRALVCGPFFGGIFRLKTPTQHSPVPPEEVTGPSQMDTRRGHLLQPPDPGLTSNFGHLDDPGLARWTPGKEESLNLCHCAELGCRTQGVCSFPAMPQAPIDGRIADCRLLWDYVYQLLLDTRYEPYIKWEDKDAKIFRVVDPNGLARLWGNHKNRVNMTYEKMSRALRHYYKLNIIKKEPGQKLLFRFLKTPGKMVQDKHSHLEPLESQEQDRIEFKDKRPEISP
# Method in brief: as §1
# ELF5 = target: T6, ELF5 (Homo sapiens, UniProt Q9UKW6-2 1-255)
# T6 sequence: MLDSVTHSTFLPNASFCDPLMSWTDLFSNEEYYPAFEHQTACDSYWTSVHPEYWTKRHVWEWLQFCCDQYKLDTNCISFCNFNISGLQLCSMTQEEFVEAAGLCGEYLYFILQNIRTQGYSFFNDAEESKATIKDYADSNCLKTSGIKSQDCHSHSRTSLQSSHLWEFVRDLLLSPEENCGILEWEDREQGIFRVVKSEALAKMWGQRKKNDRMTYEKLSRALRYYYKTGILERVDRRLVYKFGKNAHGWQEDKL
# Method in brief: as §1
# ETV3 = target: T7, ETV3 (Homo sapiens, UniProt P41162-2 1-143)
# T7 sequence: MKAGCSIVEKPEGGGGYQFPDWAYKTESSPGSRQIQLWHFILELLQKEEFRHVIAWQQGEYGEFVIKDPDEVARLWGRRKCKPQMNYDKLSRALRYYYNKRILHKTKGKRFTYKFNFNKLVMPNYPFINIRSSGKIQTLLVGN
# Method in brief: as §1
# ETV6 = ETV6 (Homo sapiens, UniProt P41212 1-452)
# Method in brief: as §1
# Chain of ETV1 (P50549 whole entry, the tested form may be a part): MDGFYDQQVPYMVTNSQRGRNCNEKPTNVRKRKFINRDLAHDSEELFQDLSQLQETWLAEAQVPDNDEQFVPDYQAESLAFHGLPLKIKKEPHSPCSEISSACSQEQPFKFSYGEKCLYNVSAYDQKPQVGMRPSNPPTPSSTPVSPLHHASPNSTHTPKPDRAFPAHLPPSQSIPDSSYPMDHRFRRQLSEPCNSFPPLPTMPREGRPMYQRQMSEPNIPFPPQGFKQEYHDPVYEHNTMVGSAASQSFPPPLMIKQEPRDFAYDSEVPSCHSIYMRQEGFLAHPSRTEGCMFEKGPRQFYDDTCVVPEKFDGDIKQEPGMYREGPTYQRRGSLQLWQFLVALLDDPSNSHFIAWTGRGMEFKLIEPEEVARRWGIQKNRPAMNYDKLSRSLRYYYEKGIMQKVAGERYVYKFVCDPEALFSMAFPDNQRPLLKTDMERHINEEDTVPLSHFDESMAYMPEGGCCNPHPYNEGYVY
# Chain of ETV6 (P41212 whole entry): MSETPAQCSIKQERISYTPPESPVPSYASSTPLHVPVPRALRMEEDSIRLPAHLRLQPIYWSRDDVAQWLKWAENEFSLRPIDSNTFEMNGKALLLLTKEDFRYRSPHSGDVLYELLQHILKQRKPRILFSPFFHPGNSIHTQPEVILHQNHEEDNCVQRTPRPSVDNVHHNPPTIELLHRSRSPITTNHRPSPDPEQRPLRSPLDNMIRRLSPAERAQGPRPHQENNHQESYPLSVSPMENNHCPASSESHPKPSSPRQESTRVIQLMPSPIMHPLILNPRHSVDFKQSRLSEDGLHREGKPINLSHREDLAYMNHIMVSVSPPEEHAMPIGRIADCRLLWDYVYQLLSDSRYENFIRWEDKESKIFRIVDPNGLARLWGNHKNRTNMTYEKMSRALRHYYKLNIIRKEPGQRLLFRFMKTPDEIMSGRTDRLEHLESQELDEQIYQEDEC
sequence,measurement,setting,value
TCTTAT,binding signal,ETV1,"1.32 fold enrichment (6-mer frequency, TF over GST control)"
same,binding signal,ERF,"1.24 fold enrichment (6-mer frequency, TF over GST control)"
same,binding signal,ETV3L,"1.29 fold enrichment (6-mer frequency, TF over GST control)"
same,binding signal,ETS2,"1.31 fold enrichment (6-mer frequency, TF over GST control)"
same,binding signal,SPDEF,"1.24 fold enrichment (6-mer frequency, TF over GST control)"
same,binding signal,ETV7,"1.25 fold enrichment (6-mer frequency, TF over GST control)"
same,binding signal,ELF5,"1.29 fold enrichment (6-mer frequency, TF over GST control)"
same,binding signal,ETV3,"1.23 fold enrichment (6-mer frequency, TF over GST control)"
same,binding signal,ETV6,"1.3 fold enrichment (6-mer frequency, TF over GST control)"
